Screening data as filed in PubChem.
A selection: hits, their analogues and other compounds. The true share with any hit is near 13%.
miR-21 act: qHTS Assay for Modulators of miRNAs and/orActivators of miR-21; HeLa miR-21 FLuc reporter, luciferase, 48 h; Potency, µM (titrated, usually from 38.3 µM), for inactives: top-dose activity change, positive = activation, hits mostly activators; 340,000 tested, under 10 active; AID 2288, 2010;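 further: % of control where 0% means no effect; miR-21 action dims this reporter so a rising signal means less miR-21 action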
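Luminescence from a firefly luciferase reporter carrying a miR-21 binding site downstream, stably expressed under a CMV promoter in HeLa cells that make miR-21 endogenously, reports miRNA modulation after 48 h compound exposure up to approximately 40uM final.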
ALDH1A1 block: qHTS Assay for Inhibitors of Aldehyde Dehydrogenase 1 (ALDH1A1); Aldehyde dehydrogenase 1A1 (Homo sapiens), P00352; Purified ALDH1A1, NADH fluorescence, propionaldehyde substrate; Potency, µM (titrated, usually from 75.3 µM), for inactives: at the top dose activity, negative = inhibition, most hits filed as inhibitors; 220,000 compounds, 7.3% hits; AID 1030, 2008; active means well fitted inhibition curve with a large enough effect, not every such curve was filed as active; inconclusive means small, poorly fitted or top-dose-only effect, or another doubt; inactive means no such curve, though single readings can be large or run the other way;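 further: potency means the concentration at half of the fitted maximal effect; plate controls were no enzyme wells and a reference inhibitor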
Sfp PPTase inh: qHTS Assay for Inhibitors of Bacillus subtilis Sfp phosphopantetheinyl transferase (PPTase). Biochemical Sfp PPTase activity, qHTS. Potency, µM, without a hit: largest response in the series, negative = inhibition, usual class: inhibitors. 310,000 compounds, 3.5% hits. AID 1490, 2009;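 further: the enzyme is Sfp with the accession as filed and its product quenches rhodamine fluorescence; potency means the concentration at half of the fitted maximal effect; 0% = enzyme reaction without inhibitor and -100% = no enzyme wells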
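Fluorescence-quenching assay: 15 nM Sfp-PPTase preincubated 15 min at room temperature with compound, then 5 uM rhodamine-CoA and 12.5 uM BHQ-2-labelled YbbR peptide added. Fluorescence (ex 525/em 598 nm) read at start and after 30 min; difference gives rate.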
G9a block: qHTS Assay for Inhibitors of Histone Lysine Methyltransferase G9a. Histone-lysine N-methyltransferase EHMT2 (Homo sapiens), Q96KQ7. 350,000 compounds, 8.8% hits. Potency, µM (highest dose often 102 µM), for the others: at the highest dose activity, negative = inhibition, most hits filed as inhibitors. G9a H3K9 monomethylation, AlphaScreen, 2 h; further: potency means the concentration at half of the fitted maximal effect; on the % scale 0 is the no-effect control and ±100 the full control effect; nearly all actives have a fitted effect of over 75% in size
Target sequence (Q96KQ7 913-1193 limits assumed): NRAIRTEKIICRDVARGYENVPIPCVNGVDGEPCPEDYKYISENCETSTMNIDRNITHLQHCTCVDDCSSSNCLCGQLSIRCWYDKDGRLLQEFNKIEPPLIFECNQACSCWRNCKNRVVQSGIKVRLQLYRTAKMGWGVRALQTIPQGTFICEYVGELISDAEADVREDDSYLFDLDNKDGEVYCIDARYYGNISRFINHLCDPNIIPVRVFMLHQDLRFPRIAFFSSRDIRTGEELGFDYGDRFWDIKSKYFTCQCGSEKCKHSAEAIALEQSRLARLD
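Quantitative HTS format: methyltransferase activity on a biotin-tagged H3K9 peptide is measured by AlphaScreen, using a rabbit anti-monomethyl-H3K9 antibody with streptavidin donor and anti-IgG acceptor beads. Final levels are 20 nM enzyme, 500 nM peptide, 20 uM SAM; 2 h RT.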
JMJD2E inh: qHTS Assay for Inhibitors of Human Jumonji Domain Containing 2E (JMJD2E); JMJD2E catalytic domain, FDH-coupled NADH fluorescence (FDH is formaldehyde dehydrogenase); 230,000 compounds, 1.6% hits; Potency, µM (titrated, usually from 57.1 µM), inactives show at the highest dose activity change, negative = inhibition, most hits filed as inhibitors; AID 2147, 2009; active means well fitted inhibition curve with a large enough effect, not every such curve was filed as active; inconclusive means small, poorly fitted or top-dose-only effect, or another doubt; inactive means no such curve, though single readings can be large or run the other way;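 further: potency means the concentration at half of the fitted maximal effect; 0% = wells with enzyme and -100% = buffer wells without enzyme; nearly all actives have a fitted effect of over 50% in size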
Target sequence (B2RXH2 1-337 limits assumed): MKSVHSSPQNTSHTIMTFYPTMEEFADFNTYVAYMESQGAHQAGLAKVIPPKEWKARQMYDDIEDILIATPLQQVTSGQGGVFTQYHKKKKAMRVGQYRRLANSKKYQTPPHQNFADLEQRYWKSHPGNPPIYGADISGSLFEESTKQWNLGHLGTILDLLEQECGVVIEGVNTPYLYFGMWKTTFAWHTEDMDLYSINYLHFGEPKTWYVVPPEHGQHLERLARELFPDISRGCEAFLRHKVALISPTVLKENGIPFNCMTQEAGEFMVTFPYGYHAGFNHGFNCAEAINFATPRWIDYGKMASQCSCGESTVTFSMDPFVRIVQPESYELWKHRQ
LMNA splice mod: qHTS Assay for Modulators of Lamin A Splicing. HeLa LMNA splicing GFP/RFP minigene ratio, 48 h. Potency, µM (doses to about 46.1 µM), without a hit: at the top dose ratio change, negative = inhibition, usual class: inhibitors. 200,000 compounds, 0.01% hits; active means well fitted inhibition curve with a large enough effect in the signal ratio, with a control signal flat, not every such curve was filed as active; inconclusive means small, poorly fitted or top-dose-only effect, or effect the other way, or a change in a side signal; the % refers to the signal ratio; further: potency means the concentration at half of the fitted maximal effect; on the % scale 0 is the no-effect control and ±100 the full control effect
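S3 HeLa cells stably expressing lamin A-EGFP splicing minigene plus DsRed2, 600 cells/well, 48 h compound exposure at 37C. Laser-scanning cytometry; analysed as GFP (500-530 nm)/RFP (575-640 nm) total intensity ratio; 0.5% DMSO vehicle.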
* marks the source's active call; other numbers are inactive results; ? = inconclusive; / = no result shown; [ ] = another dose, or the depositor's remark. Unless noted, the call rests on the fitted dose curve; in most records, active means well fitted curve in the direction sought with a large enough effect; inconclusive means small, poorly fitted or top-dose-only effect, or another doubt; inactive means no such curve, though single readings can be large; an effect the other way counts as inactive or inconclusive.

SMILES	miR-21 act	ALDH1A1 block	Sfp PPTase inh	G9a block	JMJD2E inh	LMNA splice mod
CCN(CC)c1ccc2nc3ccc(N)cc3[n+](-c3ccccc3)c2c1	/	/	/	-33%[0.501 µM]	/	/
O=C(Nc1cccc2c1CCCC2)C1CCN(c2nnnn2-c2ccccc2)CC1	-1%	8.9µM*	6%	-6%[59 µM]	12%	-10%
CC(=O)N1CCOc2cc(S(=O)(=O)Nc3c(C)cccc3C(C)C)c(Cl)cc21	-1%	/	/	?	/	?
COc1ccc(-c2cccc(NS(=O)(=O)c3ccc(C)s3)c2)nn1	-2%	/	/	5%[59 µM]	/	-11%[46 µM]
Cc1ccsc1/C=C/c1ccc2ccccc2n1	-3%	-14%	-21%	5%[59 µM]	?	6%
CCCCCCn1c(SCCCC)nc2c1c(=O)[nH]c(=O)n2C	-8%	-10%	13%	?	12%	22%
Cc1cc(NC(=O)c2ccccc2)ncc1NC(=O)c1ccco1	-29%	11µM*	-15%	25µM*	-5%	-10%
O=C(NCCCN1CCCC1=O)c1cccc(NS(=O)(=O)c2ccc(Br)cc2)c1	/	/	/	5%	/	/
CCc1nn2c(=O)cc(COc3ccc(/C=C(\C#N)C(=O)Nc4ccc(C)cc4)cc3)nc2s1	-13%	/	/	-3%[59 µM]	/	/
O=C1CC(N2CCSCC2)C(=O)N1c1ccc(F)cc1 (stereo unspecified)	8%	/	-4%	?	2%	/
Cc1ccc(Nc2nc(-c3c(C)nc4ccccn34)cs2)cc1	28%	?	45µM*	?	?	?
COc1ccc(NC2CCCN(C(=O)CCc3ccccc3F)C2)cc1 (stereo unspecified)	-1%	/	19%	50µM*	/	/
COc1cccc(NC(=O)CN(C)C(=O)c2ccc(OCC3CCCO3)cc2)c1 (stereo unspecified)	/	/	/	-1%	/	/
COc1cc(O)c2c(c1)oc(=O)c1c3cc(O)c(O)cc3oc21	/	/	10µM*	/	/	/
O=C(Nc1cccc2ccccc12)c1ccc([N+](=O)[O-])s1	?	-4%	15%	-13%[59 µM]	-4%	?
COc1ccc(-c2nsc(NC(=O)COc3ccc(C)c(C)c3)n2)cc1	4%	/	/	-30%[59 µM]	/	/
CCc1ccc(OCC(=O)NCC(c2ccc(OC)cc2)N2CCOCC2)cc1 (stereo unspecified)	-7%	/	/	-5%[59 µM]	/	11%[46 µM]
Nc1nc(NCc2ccco2)nc(N2CCCC2)c1[N+](=O)[O-]	-4%	4µM*	5%	/	-4%	?
O=C(NC(Cc1ccccc1)C(=O)O)/C(=C\c1ccco1)NC(=O)c1ccccc1Br (stereo unspecified)	-5%	?	50µM*	?	-3%	-15%
CC(C)[C@H](NC(=O)[C@@H]1CSC2c3ccccc3C(=O)N21)C(=O)NCc1ccco1 (stereo partly specified)	2%	/	?	/	/	/
O=C1ON=C(c2ccccc2)/C1=C\c1ccco1	4%	?	14µM*	32µM*	-11%	/
C(=N\Nc1ccccn1)/c1ccc(N2CCOCC2)cc1	-63%	?	40µM*	-18%	6%	/
O=C(Nc1ccc(F)cc1)C(c1ccccc1)N1CCN(S(=O)(=O)c2ccccc2)CC1 (stereo unspecified)	-3%	10µM*	34%	-32%	-4%	-15%
COc1ccc(OC)c(C2CC(=O)N3CN(c4ccccc4)CSC3=C2C#N)c1 (stereo unspecified)	-2%	7.9µM*	4.5µM*	1.4µM*	?	5%
Cn1c(Cn2nnc3ccccc32)nnc1SCC(=O)N1CCc2ccccc21	1%	28µM*	8%	1%[59 µM]	-6%	6%
SMILES	miR-21 act	ALDH1A1 block	Sfp PPTase inh	G9a block	JMJD2E inh	LMNA splice mod
CC(=O)NCCNC(=O)c1ccc(Cn2c(=O)[nH]c3ccsc3c2=O)cc1	2%	/	-2%	51%	/	/
CN(C)c1ccc(CNC(=O)c2cnc3sc(N4CCOCC4)nn3c2=O)cc1	-2%	/	/	8%[59 µM]	/	-14%[46 µM]
CC1=C(C(=O)OC2CCCC2)C(c2c(Cl)cccc2Cl)CC(=O)N1 (stereo unspecified)	22%	/	/	8%[59 µM]	/	/
O=C(CCn1cnc(-c2ccccc2)c1-c1ccccc1)N/N=C/c1ccccc1O	18%	-7%	6%	45µM*	?	?
O=C(Cc1cccc2ccccc12)N/N=C/c1ccc(Sc2cccc3cccnc23)o1	-3%	?	-5%	?	?	?
COc1ccc(C(=O)c2ccc(Cl)cc2)cc1	-14%	0%	-9%	15%	-5%	4%
CC1(C)CC(=O)C(C=Nc2cccc(/N=C/C3=C(O)CC(C)(C)CC3=O)n2)=C(O)C1	0%	3.5µM*	14%	-2%	1%	4%
CCOC(=O)c1cc2c(=O)n3ccccc3nc2n(Cc2ccco2)c1=NC(=O)c1ccccc1OCC	0%	?	45µM*	-50%	?	6%[9.22 µM]
Cc1sc2nc3c(C(=O)N4CCCC4)cc(C(=O)c4ccccc4O)cn3c(=O)c2c1C	6%	20µM*	22µM*	-129%[59 µM]	?	?
Cc1cc(/C=N/n2cnnc2)c(C)n1-c1ccc(OCc2ccc(F)cc2)cc1	9%	?	-28%	?	-4%	?
O=C1ON=C(c2ccccc2)/C1=C/c1ccccc1	-3%	/	45µM*	45µM*	/	/
CCOc1ccc(C2NC(=O)C(C#N)=C(S)N2c2ccc(OC)cc2)cc1OC (stereo unspecified)	-6%	20µM*	28µM*	?	?	10%
COc1ccc(N=C2C(=Nc3ccc(OC)cc3)N(c3ccc(OC)cc3)C(=S)N2C(=O)c2ccc(OC)cc2)cc1	-34%	?	-25%	3.5µM*	-7%	3%
CCN(CC)C(=S)SCC(=O)Nc1nc(-c2ccccc2)c(-c2ccccc2)o1	16%	13µM*	6%	-10%[59 µM]	-12%	?
CCOC(=O)c1cc2c(=O)n3ccccc3nc2n(Cc2ccco2)c1=NC(=O)c1cccc(C)c1	7%	/	/	13%[59 µM]	/	/
CCOC(=O)Cc1cc(=O)c2cc(C)ccc2[nH]1	0%	/	10%	10%[12.7 µM]	-11%	/
